# Assay results reported in the supplement of paper PMC5662767.
# Counter-ions that a name gives are not always drawn.
# Test system: Drosophila S2 cl14 SmoIP sensor cells
# Experiment: normalized SmoIP GFP fluorescence (untreated unstimulated = 0%, untreated Hh-stimulated = 100%); higher = more Smo activation sensor fluorescence
# Conditions: compound concentration: 2 uM, 24 h
# [1] = stimulation: Hh conditioned medium (+Hh)
# [2] = stimulation: mock conditioned medium (-Hh)
# 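Also: flow cytometry read-out as median GFP intensity of gated cells, compounds added 30 min before Hh-conditioned or mock medium, mock-treated cells serving as unstimulated baseline.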
Structure (SMILES),normalized SmoIP GFP fluorescence [1] [%],normalized SmoIP GFP fluorescence [2] [%]
Nc1nc(CC(=O)Nc2ccc(CCNC[C@H](O)c3ccccc3)cc2)cs1 [mirabegron-ym178],108,-5.15
CC(=O)N1CCN(CCOc2ccc(C3CCN(C4=Nn5c(nnc5C(F)(F)F)CC4)CC3)cc2)CC1,192,15
Cn1cc(C2=C(c3ccc(Cl)cc3Cl)C(=O)NC2=O)c2ccccc21,115,16.5
C[N+]1(C)[C@@H]2C[C@@H](OC(=O)C(O)(c3cccs3)c3cccs3)C[C@H]1[C@@H]1O[C@@H]12 [Tiotropium-Bromide-hydrate],114,0.334
O=C(COc1cccc2c(=O)[nH]ccc12)c1ccccc1,139,0.334
C/C(=N\NC(=S)N1CCC1)c1ccccn1,207,30.1
CC(C)(Cc1ccc2ccccc2c1)NC[C@@H](O)COc1cccc(Cl)c1C#N,157,12.8
CC(C)(C)OC(=O)N[C@H]1CCCCC/C=C\[C@@H]2C[C@@]2(C(=O)NS(=O)(=O)C2CC2)NC(=O)[C@@H]2C[C@@H](OC(=O)N3Cc4cccc(F)c4C3)CN2C1=O [Danoprevir],111,13
COc1cc2ncnc(Oc3cccc(NC(=O)Nc4cc(C(C)(C)C(F)(F)F)on4)c3)c2cc1OC,138,-13.4
CNC(=O)c1cccc(-c2ccc3c(N4CCOC[C@@H]4C)nc(N4CCOC[C@@H]4C)nc3n2)c1,65.7,-4.47
COc1ncc(-c2ccc3nccc(-c4ccnnc4)c3c2)cc1NS(=O)(=O)c1ccc(F)cc1F,57.4,-10.6
FC(F)c1nc2ccccc2n1-c1nc(N2CCOCC2)nc(N2CCOCC2)n1,90.8,-6.73
Oc1cc(O)cc(/C=C/c2ccc(O)c(O)c2)c1 [piceatannol],114,-2.08
Cc1cccc(-c2nn3c(c2-c2ccnc4ccc(C(N)=O)cc24)CCC3)n1,110,-15.4
CCOc1ccc(Cc2cc([C@@H]3O[C@H](CO)[C@@H](O)[C@H](O)[C@H]3O)ccc2Cl)cc1 [Dapagliflozin],75.9,1.57
CCc1cccc2c3c([nH]c12)C(CC)(CC(=O)O)OCC3 (stereo not given) [Etodolac],104,-3.17
O=C(c1ccc(F)cc1)N1CCC[C@H](c2nc(-c3ccc(F)cc3)no2)C1,156,-7.78
CS(=O)(=O)Nc1ccc([N+](=O)[O-])cc1Oc1ccccc1 [nimesulide],109,-4.35

Structure (SMILES),normalized SmoIP GFP fluorescence [1] [%],normalized SmoIP GFP fluorescence [2] [%]
CCCS(=O)(=O)Nc1ccc(F)c(C(=O)c2c[nH]c3ncc(Cl)cc23)c1F,108,-0.0496
Cc1ccc2c(c1)C(=O)C1(O)CCN(c3ccccc3)C1=N2 (stereo not given) [blebbistatin],105,-0.378
CC(C)NCC(O)COc1cccc2ccccc12 (stereo not given) [propranolol-hcl],111,-1.63
CN(c1ncccc1CNc1nc(Nc2ccc3c(c2)CC(=O)N3)ncc1C(F)(F)F)S(C)(=O)=O,196,39.3
C=CC(=O)Nc1cccc(Nc2nc(Nc3ccc(N4CCN(C(C)=O)CC4)cc3OC)ncc2C(F)(F)F)c1,61.9,44
Oc1c2ccccc2c2c3c(cccc13)N=N2,121,66
O=C(CCCCCCNC(=O)c1cnc(N(c2ccccc2)c2ccccc2)nc1)NO [rocilinostat-acy-1215],114,6.2
CN1CCc2c(c3ccccc3n2Cc2ccc(C(=O)NO)cc2)C1 [tubastatin-a],108,-3.05
CC(C)c1cnn2c(NCc3ccccc3)cc(NCCCCCCN)nc12,105,10.7
COc1cc(N2CCC(N)CC2)ccc1Nc1ncc(Cl)c(-c2c[nH]c3ccccc23)n1,113,-2.48
CC(=O)O[C@]1(C(C)=O)CC[C@H]2[C@@H]3C=C(C)C4=CC(=O)CC[C@]4(C)[C@H]3CC[C@@]21C [Megestrol-Acetate],106,-0.804
CCN1CCN(c2ccc(Nc3cc(N(C)C(=O)Nc4c(Cl)c(OC)cc(OC)c4Cl)ncn3)cc2)CC1,111,-12.7
CN[C@H]1CC[C@@H](c2ccc(Cl)c(Cl)c2)c2ccccc21 [sertraline-hcl],108,2.46
C#C[C@]1(OC(C)=O)CC[C@H]2[C@@H]3CCC4=C[C@@H](OC(C)=O)CC[C@@H]4[C@H]3CC[C@@]21C [ethynodiol-diacetate],100,-1.63
O=C(O)CC[C@H]1CC[C@@](c2cc(F)ccc2F)(S(=O)(=O)c2ccc(Cl)cc2)CC1,114,2.32
CC1(C)O[C@@H]2[C@@H](CO[C@@]3(COS(N)(=O)=O)OC(C)(C)O[C@@H]23)O1 [Topiramate],114,5.45
CCOC(=O)[C@H](CCc1ccccc1)N[C@H]1CCCN2CCC[C@H](C(=O)O)N2C1=O [cilazapril-monohydrate-inhibace],111,6.28
